Test results reported in the supplement of paper PMC12636033.
± gives the standard deviation of the averaged measurements. The full ranking holds about 33,000 sequences; the median of “E-score (rank enrichment, -0.5 to 0.5)” is about -0.0075, and the highest 2% start at about 0.23. The sample holds the highest values, similar sequences and a random draw of the others, so the mix is not that of the screen.

tested on: WT Max(13-93) synthetic (M65Nle); experiment: PBM 8-mer E-score (E-score (rank enrichment, -0.5 to 0.5)); higher = stronger preferential binding
Procedure: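 Protein binding microarray (universal PBM chip covering all 10-mers in fixed probe flanks) with chemically synthesized human Max(13-93) bHLH-LZ analogs (not full-length Max) bearing noncanonical residues (hArg, Tha, Aib, Nle at 65) and aromatic Cys staples. Read-out per 8-mer (and its reverse complement): E-score (rank-based enrichment, -0.5 to 0.5) and Z-score of median probe intensity.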

Sequence	PBM 8-mer E-score
CCCCCCGA	-0.154 ± 0.12
GGTTTAAC	0.0486 ± 0.048
AAATCAAC	0.129 ± 0.0028
CGCGTGTA	0.29 ± 0.052
ACCACTCC	0.0165 ± 0.045
GGCGTTTA	0.0435 ± 0.017
ACTATTAA	0.133 ± 0.0048
CACGAGAA	0.12 ± 0.075
AGTGGTGC	-0.0756 ± 0.066
CAATAATA	0.275 ± 0.019
CAGTGTCG	-0.18 ± 0.018
AAACCACA	0.223 ± 0.0085
AGAGGCTC	-0.129 ± 0.083
AAGTGTGG	0.0251 ± 0.043
ATGACAAC	0.166 ± 0.029
CAGGATTC	-0.0901 ± 0.04
CTTGATTA	0.12 ± 0.025
ATCACCCC	0.117 ± 0.11
AATTTATC	0.15 ± 0.049
CTACATAA	0.0655 ± 0.2
CTAGCTCC	-0.117 ± 0.094
GGAAGCAC	0.0303 ± 0.0034
ATCAATTG	0.239 ± 0.016
ACGGGGAG	0.0661 ± 0.065
AATTACAT	0.135 ± 0.0071

Sequence	PBM 8-mer E-score
CATGCGTA	0.346 ± 0.038
ACGTGGCA	0.33 ± 0.0069
AAAAATTT	0.14 ± 0.091
CTAACGCA	0.12 ± 0.0043
CTGTCATA	0.113 ± 0.023
TCAACTCA	-0.088 ± 0.024
ACCACGTG	0.4956 ± 0.0014
AGCCGGAC	-0.207 ± 0.036
CTAAAACA	-0.07401 ± 0.00047
ACCATGCG	0.243 ± 0.0064
CAAAAACC	0.241 ± 0.035
TCGCTACA	-0.0172 ± 0.075
AATCGATC	-0.232 ± 0.024
AATCATGC	0.168 ± 0.0099
ACAATTGC	0.129 ± 0.021
ATCATGAG	0.058 ± 0.031
CCGTGAAA	-0.0191 ± 0.012
CTTTCCGC	-0.00053 ± 0.0035
CACCTGAA	0.166 ± 0.075
GAACACGC	0.105 ± 0.04
GTTTGAAA	0.277 ± 0.019
AGGCCTGG	-0.294 ± 0.061
ACGTGGTC	0.312 ± 0.022
ACAGCGTA	-0.0609 ± 0.029
GGAAAAGA	0.0579 ± 0.031

Sequence	PBM 8-mer E-score
CCGATCCC	-0.173 ± 0.033
CATAATCA	0.101 ± 0.028
AGAGCTAG	-0.0196 ± 0.051
AGTGCCTG	-0.101 ± 0.011
AATACCAC	0.232 ± 0.0071
TTACAAAA	0.225 ± 0.024
ACATGAAG	0.0102 ± 0.026
AGATACAG	0.134 ± 0.061
ATAACCCG	-0.0972 ± 0.023
AGAGTGAA	-0.133 ± 0.058
ACATGTAA	0.317 ± 0.0085
CATCGAGA	-0.0265 ± 0.036
GTGCTTGA	-0.0248 ± 0.16
AAACGCGT	0.0714 ± 0.1
AGATACAA	0.126 ± 0.036
ATGATGTA	0.197 ± 0.047
CTGCGAAC	-0.0246 ± 0.099
TTACACAA	0.00996 ± 0.084
ACGTGCAC	0.391 ± 0.021
GCGTCTCA	-0.13 ± 0.025
ATAAAGTG	0.188 ± 0.078
CCAATTCA	0.237 ± 0.0091
CATTCTAC	0.0976 ± 0.045
CAAGACAA	0.123 ± 0.084
ATTTACCG	0.17 ± 0.0023

Sequence	PBM 8-mer E-score
ATAAAAAG	0.283 ± 0.11
GATGTGGA	0.152 ± 0.011
CTATTTAA	0.0374 ± 0.0014
AACTATAA	0.269 ± 0.028
CATGGTTA	0.2411 ± 0.0015
AGAAGAAA	-0.0012 ± 0.042
CCACGAGG	0.365 ± 0.052
TATGTGCA	0.16 ± 0.02
GCCGATAA	0.032 ± 0.051
CGTGATTC	0.117 ± 0.036
GCATAACA	0.27 ± 0.04
AAATATAT	0.248 ± 0.032
AAACAAAT	0.275 ± 0.05
CCTACAAC	0.126 ± 0.041
CATGCCGC	0.0835 ± 0.051
CATGACAA	0.196 ± 0.036
AGTTTCCC	-0.0461 ± 0.026
CCCAGTTA	-0.0517 ± 0.012
CGTGCTAC	0.2 ± 0.061
ATATACCA	0.153 ± 0.019
TATAACCA	0.17 ± 0.0076
CAGGTGCG	-0.186 ± 0.068
AAACATGG	0.2074 ± 0.0013
AGGTTTTG	0.0094 ± 0.025
AATCATGT	0.235 ± 0.066

Sequence	PBM 8-mer E-score
AAGTGTTG	0.2 ± 0.0011
CATGATGA	0.233 ± 0.045
TTGATAAA	0.25 ± 0.021
TGGAAAAA	0.0641 ± 0.057
CTACGTGA	-0.0378 ± 0.094
GCGTTTTA	0.0184 ± 0.062
GAAGCCCA	-0.0819 ± 0.0058
CACGCCTG	0.0753 ± 0.081
ACGTGTAA	0.35 ± 0.019
CCAGGAGC	-0.312 ± 0.0027
AACCATGG	0.0463 ± 0.13
CACGCGTC	0.266 ± 0.016
AGGGTTCG	0.0226 ± 0.091
ACTACAAC	0.253 ± 0.024
TATAAATA	0.208 ± 0.025
GTAACAAA	0.126 ± 0.0055
CAGTGAGC	-0.263 ± 0.02
AGGGCGTA	0.122 ± 0.028
CAGACACG	-0.0764 ± 0.14
AGTTGTGG	0.00744 ± 0.15
ACCAGGGA	0.0354 ± 0.19
CCGTGCTC	-0.0456 ± 0.034
CACGCGGC	0.323 ± 0.0093
AATACAAC	0.233 ± 0.077
AGGTGGTG	0.109 ± 0.09

Sequence	PBM 8-mer E-score
AACACGCC	0.0311 ± 0.14
AAGATACT	0.0763 ± 0.011
AAGGCATG	0.207 ± 0.081
GCACACGA	0.121 ± 0.081
GATGTGTA	-0.0106 ± 0.19
GTAGTACA	0.0953 ± 0.0039
AGTATTTA	0.186 ± 0.058
ATATTTAC	0.23 ± 0.07
GTTACATA	0.113 ± 0.0025
AGCACATA	0.0511 ± 0.0046
ACACGACT	0.123 ± 0.049
CATGCATG	0.261 ± 0.073
AAGAACAC	0.156 ± 0.11
CGACTAAA	-0.00903 ± 0.06
AACATAAC	0.247 ± 0.07
ATGACACC	0.159 ± 0.048
TATCAACA	0.192 ± 0.053
CAACTACG	-0.0136 ± 0.15
CGATTATC	-0.178 ± 0.066
ACCCAGCT	-0.00912 ± 0.022
ACACATAA	0.214 ± 0.066
GACGAACA	0.0177 ± 0.055
ACGTGAAG	0.0785 ± 0.02
AGATTATG	-0.178 ± 0.043
ATCGACAA	-0.0231 ± 0.046

Sequence	PBM 8-mer E-score
AACGTAAC	0.192 ± 0.0073
AAAGTTAG	0.127 ± 0.044
GAAGAACA	0.209 ± 0.057
ATGCGCAT	0.285 ± 0.06
GGACCGAC	-0.168 ± 0.097
ATAATCAA	0.15 ± 0.011
GCTTTTCA	0.0385 ± 0.086
GACATGTC	0.163 ± 0.042
GATCTTAA	0.0118 ± 0.0058
GCAGAAGC	-0.118 ± 0.075
AACAATAC	0.236 ± 0.036
AATAATTA	0.237 ± 0.058
ATTTCGTG	0.0519 ± 0.051
CACATGGA	0.37 ± 0.02
AACATACC	0.0333 ± 0.06
AGTAGACC	-0.143 ± 0.07
CCGTACCA	-0.129 ± 0.033
CTGCGCAC	0.0305 ± 0.029
TACATAAA	0.234 ± 0.02
CAACATGC	0.119 ± 0.023
ACATTTTA	0.297 ± 0.048
CAAGTAAC	0.0157 ± 0.17
